Inconclusive results are not listed. Entries that show only a call come without a potency. The source made the active and inactive calls. Calls follow the shape of the dose curve; as a rule, active = well fitted inhibition curve with a large enough effect in the repeat runs; inconclusive = weak or mixed curves; inactive = no such curve, though single readings can be large or run the other way.
Target: Cytochrome P450 1A2 (Homo sapiens) (UniProt P05177)
Assay: Cytochrome P450 Family 1 Subfamily A Member 2 (CYP1A2) small molecule antagonists: luciferase reporter qHTS assay (AID 1671199); also: nearly all actives have a fitted effect of over 50% in size
Conditions: P450-Glo CYP1A2 enzyme, luciferin luminescence, 1 h; series mostly up to 53 µM
Summary of the method: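 P450-Glo CYP1A2, 1536-well qHTS: enzyme/proluciferin substrate + cpd (DMSO), 10 min RT; NADPH regen, 1 h RT; detection reagent, 20 min; luminescence, RLU.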
Potency is read from the fitted curve at half-maximal effect.

Sequence of Cytochrome P450 1A2 (Homo sapiens) (P05177 whole entry, looked up): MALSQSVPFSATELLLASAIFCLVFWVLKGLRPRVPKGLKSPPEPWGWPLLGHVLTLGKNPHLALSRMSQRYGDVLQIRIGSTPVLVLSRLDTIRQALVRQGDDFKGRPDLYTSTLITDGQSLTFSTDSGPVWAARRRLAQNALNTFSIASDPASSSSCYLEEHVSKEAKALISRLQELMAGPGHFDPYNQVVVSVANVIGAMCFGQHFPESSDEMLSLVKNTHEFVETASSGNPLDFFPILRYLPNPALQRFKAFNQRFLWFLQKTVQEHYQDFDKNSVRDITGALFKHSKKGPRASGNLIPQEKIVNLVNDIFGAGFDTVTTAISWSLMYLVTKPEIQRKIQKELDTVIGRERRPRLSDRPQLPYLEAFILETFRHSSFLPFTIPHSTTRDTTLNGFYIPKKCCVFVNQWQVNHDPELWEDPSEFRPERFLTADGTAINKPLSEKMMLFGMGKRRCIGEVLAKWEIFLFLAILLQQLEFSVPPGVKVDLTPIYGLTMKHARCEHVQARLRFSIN

| Structure (SMILES) | Potency |
| --- | --- |
| CN(CCOc1ccc(NS(C)(=O)=O)cc1)CCc1ccc(NS(C)(=O)=O)cc1 | inactive |
| CC(N)C(=O)OC(C)(C)Cc1ccc(Cl)cc1 (centres undefined) | 1.38 µM (active) |
| CC(C)C(=O)OCc1cccc(OC(=O)[C@@H]2N3C(=O)[C@@H](NC(=O)Cc4ccccc4)[C@H]3SC2(C)C)c1 | inactive |
| COc1ccc2nc(SCc3ncc(C)c(OC)c3C)[nH]c2c1 | 15.5 µM (active) |
| COc1ccc2c(c1OC)C(=O)O[C@@H]2[C@H]1c2c(cc3c(c2OC)OCO3)CCN1C | inactive |
| CC(=O)CCCCn1c(=O)c2c(ncn2C)n(C)c1=O | inactive |
| CC1(CO)CN(c2ccccc2)NC1=O (centres undefined) | 35.6 µM (active) |
| CO[C@@H]1[C@@H](OC(N)=O)[C@@H](O)[C@H](Oc2ccc3c(O)c(NC(=O)c4ccc(O)c(CC=C(C)C)c4)c(=O)oc3c2C)OC1(C)C | inactive |
| CCCCCCCCSCC | inactive |
| Cc1cc2cc3c(C)cc(=O)oc3c(C)c2o1 | 6.45 µM (active) |
| COC(=O)CCc1ccc(OCC(O)CNC(C)C)cc1 (centres undefined) | inactive |
| CC(=O)Nc1ccc(S(=O)(=O)Cl)cc1 | inactive |
| CC(C)=O | inactive |
| O=C(CCN1CCN(CCO)CC1)N1c2ccccc2Sc2ccc(C(F)(F)F)cc21 | inactive |
| Cc1[nH]cnc1-c1ccc(Cl)cc1 | 2.19 µM (active) |
| NC(CO)C(=O)NNCc1ccc(O)c(O)c1O (centres undefined) | inactive |
| Cc1cccc2nccnc12 | inactive |
| O=C(NCCc1c[nH]c2ccccc12)c1cccnc1 | 12.9 µM (active) |
| CC(=O)NCc1c(I)c(NC(C)=O)c(I)c(C(=O)O)c1I | inactive |

Source: PubChem BioAssay (Tox21)
